Experimental data from the supplement of paper PMC3334620.
Over roughly 33,000 sequences, “E-score (-0.5 to 0.5)” has its median near -0.04; the highest 2% begin near 0.36. This is one part of a sample in which the highest values are shown more often than they occur.

What follows are sequences tested against T1, Hmlalpha2 (UniProt P0CY09) (assay: PBM E-score (8-mer binding enrichment) (E-score (-0.5 to 0.5)); higher = stronger / more preferred TF binding). Conditions: protein concentration: 200 nM; construct: GST-full length.
T1 sequence: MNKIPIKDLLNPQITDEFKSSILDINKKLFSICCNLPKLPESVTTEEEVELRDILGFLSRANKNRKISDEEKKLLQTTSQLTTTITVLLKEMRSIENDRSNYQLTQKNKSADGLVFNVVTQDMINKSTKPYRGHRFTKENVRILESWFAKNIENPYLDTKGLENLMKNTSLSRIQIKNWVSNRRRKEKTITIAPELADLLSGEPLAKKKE
Method: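 Universal 'all 10-mer' protein binding microarrays (Agilent AMADID 015681) probed with GST-tagged S. cerevisiae TFs (full-length or DBD) made by in vitro transcription/translation (PURExpress), about 100-200 nM. Bound TF was detected with fluorescent anti-GST. Each ungapped 8-mer (which stands for itself and its reverse complement) is scored by the PBM enrichment score (E-score), a modified Wilcoxon-Mann-Whitney statistic from -0.5 to +0.5, computed with the Universal PBM Analysis Suite. Scale: above 0.35 generally sequence-specific binding.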

| Sequence | PBM E-score |
| --- | --- |
| ATACAGAA | 0.199 |
| AAGCATGC | 0.117 |
| ATTACATC | 0.445 |
| TAAACACA | 0.379 |
| GCGTGTTA | 0.46 |
| ATCCCTAG | -0.00744 |
| ACAACACC | 0.182 |
| CTGCGAAA | 0.0491 |
| ATGTACTG | 0.351 |
| AGTCTATC | -0.0461 |
| GGGTGTAA | 0.342 |
| ACCGGTCT | -0.25 |
| GGCGTATA | 0.106 |
| CTACATAA | 0.317 |
| GATAACGC | 0.199 |
| GAATGTAA | 0.372 |
| GCACGCAC | -0.213 |
| CTGTACAA | 0.288 |
| GCCTGTAC | 0.101 |
| CTCTACAC | 0.368 |
| GCGCCAAC | -0.0446 |
| TACACGTA | 0.428 |

| Sequence | PBM E-score |
| --- | --- |
| TCAATACA | 0.372 |
| AAGTTCCG | -0.0355 |
| ATGTCAAA | 0.354 |
| ATTTTACA | 0.41 |
| GCATACAC | 0.256 |
| GAAACATA | 0.192 |
| CGAGATCG | -0.0661 |
| ACAGAGAG | -0.0914 |
| ATCCTAAT | -0.0163 |
| ACGAGCCA | 0.0562 |
| GTACAGAC | 0.17 |
| GTTACACA | 0.435 |
| AGATTCTA | 0.0504 |
| CAATCCTG | 0.0153 |
| CCATGATA | -0.142 |
| CGCCAGAG | -0.305 |
| CACTTACA | 0.281 |
| CACACGGA | 0.0896 |
| AATCCGGT | -0.0356 |
| ATGTTGTC | 0.364 |
| AAGAGGCA | -0.184 |
| TACTTACA | 0.379 |

| Sequence | PBM E-score |
| --- | --- |
| CGGGCATC | -0.287 |
| CGTGTTGC | 0.301 |
| AGTAATAA | 0.257 |
| AACCTCGA | -0.0213 |
| AAACATGG | 0.349 |
| AACTGCAC | 0.0702 |
| AAGAAGAT | -0.0289 |
| GTTTTATA | 0.144 |
| AAGAACCG | 0.117 |
| ACATAGGG | 0.251 |
| GCACATAA | 0.12 |
| AACCCGAT | 0.0593 |
| ACTACACG | 0.454 |
| AATTTTAC | 0.347 |
| TAACATAA | 0.422 |
| CTGTATAC | 0.247 |
| GAACATGA | 0.31 |
| ACTTGGAA | -0.144 |
| AAATGCCG | -0.02 |
| ACATAACA | 0.434 |
| CCCCCGCG | -0.241 |
| CTTGCCTA | -0.112 |

| Sequence | PBM E-score |
| --- | --- |
| CCAGGTAC | -0.122 |
| TCATGGAA | -0.157 |
| TAATTCGA | 0.121 |
| TCTTTGCA | 0.0746 |
| CGTCCTAA | -0.108 |
| AGTGTAAC | 0.198 |
| TAAACTTA | 0.228 |
| CTCGTAGA | -0.0578 |
| CTGTTACA | 0.281 |
| GCAGTGTA | 0.292 |
| TTACACAA | 0.478 |
| ACAACACG | 0.417 |
| GCTTACAA | 0.275 |
| GTTGTAAA | 0.385 |
| CGACATAG | 0.139 |
| ACACGTAC | 0.347 |
| GTCACACA | 0.15 |
| AATAACAA | 0.267 |
| ACAATTAA | 0.214 |
| ACTACAGA | 0.119 |
| AGTATTAA | 0.249 |
| ACACGTAA | 0.396 |

| Sequence | PBM E-score |
| --- | --- |
| ACACGTGG | 0.293 |
| TGTTGAAA | 0.37 |
| ACTCGACA | 0.203 |
| AACATGGG | 0.415 |
| CGGATATC | -0.0199 |
| ATTAACGG | -0.00314 |
| ATGAAACC | 0.0645 |
| GCTTAAGC | 0.187 |
| AGTTACAG | 0.0744 |
| GGTAAGAA | -0.0659 |
| CTTTCATA | 0.162 |
| ACTTGTAA | 0.381 |
| GAATTATA | 0.113 |
| TGTAAACA | 0.461 |
| TCACATCA | 0.00787 |
| CCAGGAGG | -0.191 |
| CTACACAG | 0.421 |
| CAACACGC | 0.367 |
| TCCTATCA | -0.172 |
| GGTTTAGA | -0.168 |
| CAACTGCG | -0.126 |
